Screens from PubChem.
RORg inh: blocks mouse ROR gamma transcriptional activity; P51450; Drosophila S2 Gal4-RORgamma UAS-luciferase reporter, 20 h; Potency, µM (top dose mostly 53.6 µM), without a hit: at the top dose activity change, negative = inhibition, most hits filed as inhibitors; actives 5.4% (n = 310,000); also: potency is read from the fitted curve at half-maximal effect; % is scaled to controls: 0 for no effect and ±100 for the full control effect; nearly all actives have a fitted effect of over 60% in size
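Stable Schneider cell line, Gal4 DNA-binding domain fused to ROR gamma, UAS-luciferase. Cmpd 1 hr RT → CuSO4 700 uM final → 20 hr RT → luciferase reagent 10 min → luminescence.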
Giardia kill: Giardia lamblia killing | Giardia lamblia trophozoite viability | activity change, % at 7.66 µM, hits read low | actives 0.15% (n = 340,000) | AID 540267; in the data active = activity change below about -80%; inconclusive = between about -30% and that limit;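 also: parasites exposed to compound for two days anaerobically before the ATP read; % is scaled to controls: 0 for no effect and ±100 for the full control effect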
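Anaerobic 48 hrs incubation at 37 deg C of 100 trophozoites/well with test compounds; ATPLite 1-Step luminescence, 15-30 min RT, reports cellular ATP as viability.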
Integrin act MD: integrin-mediated muscular dystrophy alleviation activation. alpha7betagal myoblasts, beta-gal FDG fluorescence, 48 h. Potency, µM (series often up to 38.3 µM), inactives show at the top dose activation, actives largely listed as activators. actives 0.064% (n = 350,000);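 also: potency is read from the fitted curve at half-maximal effect; 100% = response of the positive control SU9516; nearly all actives have a fitted effect of over 60% in size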
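Alpha7betagal+/- myoblasts (passage 13) were plated 16-24 hr, then exposed to compounds (1:260 dilution of DMSO stock) for 48 hours at 37C. After MPER lysis, β-galactosidase reporter activity was read as FDG fluorescence (ex 480/em 540) after 30 minutes.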
VP16 counter: counter-screen for ROR gamma inhibitors: Gal4-VP16 reporter | Drosophila S2 Gal4-VP16 UAS-luciferase, luminescence, 20 h | Potency, µM (doses to about 53.6 µM), for the others: at the highest dose activity, negative = inhibition, most hits filed as inhibitors | actives 3.5% (n = 310,000);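 also: Gal4-VP16 expression switched on by copper sulfate through the metallothionein promoter; potency is read from the fitted curve at half-maximal effect; % is scaled to controls: 0 for no effect and ±100 for the full control effect; nearly all actives have a fitted effect of over 50% in size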
ERG-DNA inh: ERG Ets/DNA interaction inhibition. P11308. fluorescence polarization, His-ERG Ets domain / labelled DNA. Potency, µM (titrated, usually from 76.9 µM), without a hit: top-dose FP activity, negative = inhibition, most hits filed as inhibitors. actives 0.028% (n = 370,000). AID 624246; active = well fitted inhibition curve with a large enough effect in the polarisation, with a control signal flat; inconclusive = small, poorly fitted or top-dose-only effect, or effect the other way, or a change in a side signal; inactive = no such curve, though single readings can be large or run the other way; the % refers to the polarisation;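 also: polarization taken with two DNA probes labelled with fluorescein and Texas red; potency is read from the fitted curve at half-maximal effect; % of control where 0% means no effect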
Target sequence (P11308 whole entry, looked up, the tested form may be a part): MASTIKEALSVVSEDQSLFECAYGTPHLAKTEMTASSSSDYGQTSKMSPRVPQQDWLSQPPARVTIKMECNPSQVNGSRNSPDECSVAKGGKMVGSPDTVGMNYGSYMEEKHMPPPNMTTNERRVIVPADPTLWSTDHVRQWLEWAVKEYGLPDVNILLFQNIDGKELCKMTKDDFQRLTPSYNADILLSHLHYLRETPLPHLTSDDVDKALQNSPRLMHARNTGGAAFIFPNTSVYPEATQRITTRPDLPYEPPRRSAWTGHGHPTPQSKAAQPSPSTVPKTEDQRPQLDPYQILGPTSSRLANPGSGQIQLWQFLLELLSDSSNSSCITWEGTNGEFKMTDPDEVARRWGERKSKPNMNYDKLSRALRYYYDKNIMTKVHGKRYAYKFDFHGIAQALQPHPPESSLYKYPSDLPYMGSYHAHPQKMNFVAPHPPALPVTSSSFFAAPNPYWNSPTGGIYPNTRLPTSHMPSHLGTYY
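His-tagged ERG Ets domain (1 uM in the protein solution; 300mM KCl, 50mM Tris-HCl, 1mM EDTA, 1mM DTT, pH 7.5) received compound, then a probe mix of 5 nM fluorescein-DNA and 100nM Texas-615-DNA. Fluorescence polarization was read for both dyes.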
* hit, by the source's call; ? = inconclusive; . = not tested or not shown; [ ] = another dose, or the depositor's remark. This excerpt belongs to a sample that is enriched for hits. Unless noted, calls follow the shape of the dose curve; as a rule, active = well fitted curve in the direction sought with a large enough effect; inconclusive = small, poorly fitted or top-dose-only effect, or another doubt; inactive = no such curve, though single readings can be large; an effect the other way counts as inactive or inconclusive.

SMILES	RORg inh	Giardia kill	Integrin act MD	VP16 counter	ERG-DNA inh
CCCCC/C=C\C/C=C\C/C=C\C/C=C\CCCC(=O)C(F)(F)F	22%	.	.	-3%	.
CC(C)(C)C(=O)Cn1c(=N)n(Cc2ccccc2)c2ccccc21	?	18	-10%	-9%	5%
O=C(/C=C/c1cccc(F)c1)c1ccc(N2CCOCC2)cc1	?	-15	-43%	22µM*	9%
COc1ccc(OC)c(CCNC(=O)CCc2nnc3ccc(N4CCOCC4)nn23)c1	-16%	-5	-20%	5%	-7%
O=C1CC(C(=O)Nc2ccccc2)S/C(=N\NC(=O)c2ccccc2Cl)N1 (centres undefined)	3.2µM*	7	-5%	5µM*	-6%
COc1cnc(-c2ccccn2)nc1Oc1ccc(F)cc1F	5.6µM*	10	-18%	?	-6%
Cn1cccc1/C=N/N1CCN(c2ccccc2)CC1	-6%	-6	-6%	-1%	8%
CCSc1nc2ccccc2c(=O)n1C1CCOC(C)(C)C1 (centres undefined)	-14%	10	-20%	-1%	-2%
CNC(=S)N/N=C(\C)c1ccc(C(C)(C)C)cc1	1.1µM*	-4	24%	0.89µM*	-8%
COc1ccc(OC)c(NC(=O)Cn2cnc3ccc(S(=O)(=O)N4CCC(C)CC4)cc3c2=O)c1	.	.	.	.	5%
C1COC1	-26%	.	.	8%	.
COc1cc(/C=N/NC(=O)c2c(C)nnn2-c2nonc2N)ccc1O	4%	5	1%	2%	-1%
CCC1CCCCN1C(=S)NC(=O)c1cccc([N+](=O)[O-])c1 (centres undefined)	0.28µM*	0	-29%	-89%	-1%
COc1cc2c(cc1NC(=O)COc1ccccc1OC)oc1ccccc12	0%	11	-15%[7.66 µM]	6%[0.365 µM]	-11%
COC(=O)Cn1cc(/C=N/NC(=O)c2ccc(C#N)cc2F)c2ccccc21	10µM*	-16	12%	-2%	-4%
Cc1nc2ccccc2c(=O)n1/N=C/c1c(O)ccc2ccccc12	13µM*	-20	-2%	?	7%
Cc1ccc(NC(=O)CN(C)C(=O)c2cccnc2Nc2cccc(C(F)(F)F)c2)cc1	?	5	-73%	13µM*	3%
CC1CCCCC1NC(=O)CCCn1c(=S)[nH]c2ccsc2c1=O (centres undefined)	18µM*	-3	-11%	?	6%
O=C1CS/C(=N/N=C/c2ccccc2OS(=O)(=O)c2ccccc2)N1	?	-13	-20%	13µM*	17%
CCNC(=S)N/N=C/c1ccc(OCC(=O)Nc2ccc(OC)cc2)c(OC)c1	4.5µM*	8	-15%	?	-4%
CCCCn1c(=O)c2ccccc2n2c(=S)[nH]nc12	10µM*	-4	?	?	-2%
Cc1ccc(-n2c(-c3ccccc3)n[nH]c2=S)cc1	3.2µM*	4	8%	5.6µM*	-2%
Cc1cc(NC(=O)c2ccco2)cc(-c2nc3cc(Cl)ccc3o2)c1O	.	.	.	.	3%
COc1ccc(/C=C/C(=O)OCC(=O)Nc2cccc(S(=O)(=O)NC3=NCCCCC3)c2)cc1	.	16	10%	.	15%
Cc1ccc(/C=N/NC(=O)Cc2cccs2)o1	?	?	-45%	35µM*	3%
SMILES	RORg inh	Giardia kill	Integrin act MD	VP16 counter	ERG-DNA inh
CCCCCCCC/C=C\CCCCCCCC(=O)N[C@H](CO)Cc1ccc(O)cc1	25%	.	.	?	.
CCOC(=O)c1cc(-c2ccccc2)nc2c1c(C)nn2-c1ccccn1	4µM*	2	3%	11µM*	2%
COc1ccc(CNC(=O)/C=C/c2ccco2)cc1OC	11%	-9	22%	7%	5%
Cc1c(CC(=O)NCCCC(=O)O)c(=O)oc2cc3c(cc12)CCC(C)(C)O3	5µM*	-6	11%	7.1µM*	-15%
Cc1ccccc1NC(=S)NNC(=O)c1ccoc1C	?	3	8%	0%	-3%
Cc1cccc(-n2cnc3cc(C(=O)NC4CCCCCC4)ccc32)c1	.	.	.	.	5%
CC1=NN(C(N)=S)C(=O)C1N=Nc1ccc(F)cc1 (centres undefined)	1µM*	-15	-7%	1.3µM*	1%
Clc1ccc(C2CC(c3cccs3)n3ncnc3N2)c(Cl)c1 (centres undefined)	11µM*	-3	7%	?	-3%
CSc1nc2nc3c(cc2c(=O)n1-c1ccc(C)cc1)COC(C)(C)C3	29%	20	10%	-10%	6%
Nc1nccc(-c2ccc(-n3cnc4ccccc43)cc2)n1	28%	-4	11µM*	19%	10%
COc1cccc(-c2cccc(NC(=O)C3CCN(C4CCOCC4)CC3)c2)c1	-20%	19	43%	0%	1%
COc1cccc(N/C(=N/C(=S)Nc2ccc(C)cc2C)Nc2nc(C)cc(C)n2)c1	1.3µM*	27	-16%	3.2µM*	-25%
COc1cccc(/C=N/N2C(=O)CSC2=S)c1O	4µM*	?	-17%	4.5µM*	.
C/C(=N\NC(=O)c1ccc(F)cc1)c1ccccn1	0.25µM*	11	-14%	0.4µM*	4%
CC[C@@]1([C@@H]2O[C@@H]([C@H]3O[C@@](O)(CO)[C@H](C)C[C@@H]3C)C[C@@H]2C)CC[C@H]([C@]2(C)CC[C@]3(C[C@H](O)[C@@H](C)[C@@H]([C@@H](C)[C@@H](OC)C(C)C(=O)O)O3)O2)O1 (some centres undefined)	?	.	.	-16%	.
CCn1c(Cc2c(C)[nH]c3ccccc23)n[nH]c1=S	-35%	6	-21%	-2%	-2%
COc1cccc(C(NC(C)=O)c2ccc3cccnc3c2O)c1 (centres undefined)	2.8µM*	-2	-15%	5µM*	-12%
CC(C)C[C@H](NC(=O)[C@H](CCCCN)NC(=O)[C@H](CCC(N)=O)NC(=O)[C@H](Cc1cnc[nH]1)NC(=O)[C@H](Cc1cnc[nH]1)NC(=O)[C@@H](N)C(C)C)C(=O)N[C@H](C(=O)N[C@@H](Cc1ccccc1)C(=O)N[C@@H](Cc1ccccc1)C(=O)N[C@@H](C)C(=O)N[C@@H](CCC(=O)O)C(=O)N[C@@H](CC(=O)O)C(=O)N[C@H](C(=O)NCC(=O)N[C@@H](CO)C(=O)N[C@@H](CC(N)=O)C(=O)N[C@@H](CCCCN)C(=O)O)C(C)C)C(C)C	2%	.	.	-4%	.
O=C(CNS(=O)(=O)c1ccc(Br)s1)NCC1COc2ccccc2O1 (centres undefined)	-17%	13	4%	13µM*	-4%
NNC(=S)Nc1ccc(Cl)cc1	11µM*	-19	14%	?	2%
CCS(=O)(=O)c1ccc(OC)c(N=Nc2ccc(O)c3ncccc23)c1	1µM*	0	-13%	?	3%
O=C1c2cccc3cccc(c23)C(=O)N1c1nccs1	8%	9	-7%[7.66 µM]	-4%	-2%
Cc1coc2c1c(C)cc1oc(=O)c(CC(=O)NCc3ccc(Cl)cc3)c(C)c12	.	.	.	.	8%
CNC(=S)Nc1ccc(C)cc1	?	-3	13%	13%	8%
CN(C)CCCNC(=O)C(=O)NCC(c1ccc2c(c1)OCO2)N1CCOCC1 (centres undefined)	.	.	.	.	-2%
Cc1ccc2[nH]c(=O)c(NC(N)=S)nc2c1	11µM*	7	12%	?	-4%
